NPR1 antag: blocks ANP-stimulated signaling of human Npr1 receptor | HEK293 hNpr1 GloSensor cGMP, ANP-stimulated luminescence | Potency, µM (doses to about 46.3 µM), hits mostly inhibitors | actives 1.6% (n = 76,000) | P16066 | AID 1347048; calls by dose curve; note: nearly all actives have a fitted effect of over 60% in size
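Compound pre-incubated 30 min at room temperature on GloSensor-loaded HEK293 cells stably carrying hNpr1 and the pGS-40F cGMP biosensor. Stimulation uses hNppA at 0.1 nM final; luminescence is taken at baseline and 20 min post-agonist.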
GPT2 inhibitor: GPT2 alanine aminotransferase inhibition; Recombinant GPT2, coupled pyruvate oxidase/HRP Amplex Red fluorescence; Potency, µM (top dose mostly 57.7 µM), usual class: inhibitors; actives 0.25% (n = 100,000); AID 1671188; note: nearly all actives have a fitted effect of over 60% in size
Target sequence (Q8TD30 whole entry, looked up): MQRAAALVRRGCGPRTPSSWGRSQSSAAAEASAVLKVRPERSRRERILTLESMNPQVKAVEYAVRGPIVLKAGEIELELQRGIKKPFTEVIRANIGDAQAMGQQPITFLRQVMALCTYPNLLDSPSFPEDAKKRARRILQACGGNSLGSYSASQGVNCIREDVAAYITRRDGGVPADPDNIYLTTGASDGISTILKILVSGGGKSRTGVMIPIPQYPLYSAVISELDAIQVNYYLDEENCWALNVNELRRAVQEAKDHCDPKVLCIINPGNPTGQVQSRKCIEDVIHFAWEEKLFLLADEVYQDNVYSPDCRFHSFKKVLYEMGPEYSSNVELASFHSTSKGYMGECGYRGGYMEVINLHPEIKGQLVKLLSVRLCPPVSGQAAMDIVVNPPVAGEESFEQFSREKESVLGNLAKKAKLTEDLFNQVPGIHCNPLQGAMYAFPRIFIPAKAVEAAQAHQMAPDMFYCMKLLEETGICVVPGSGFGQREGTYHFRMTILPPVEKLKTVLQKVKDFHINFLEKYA
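Fluorescence of coupled pyruvate oxidase/HRP/Amplex Red system (50uM Amplex, 30 min, dark) reports pyruvate formed by GPT2. Enzyme reaction: 10ng/uL GPT2, 2mM L-alanine, 250uM a-KG, 30 min room temperature, pH 7.5; 50uM AOA control.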
Luciferase inh: blocks purified firefly luciferase enzyme activity; P08659; purified P. pyralis luciferase, luminescence, biochemical; Potency, µM (highest dose often 115 µM), most hits filed as inhibitors; actives 2.5% (n = 76,000); note: nearly all actives have a fitted effect of over 65% in size
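FLuc 10nM, D-luciferin 10uM, ATP 10uM, Mg acetate 10mM, Tris acetate pH 7.5, Tween/BSA; cpd qHTS; enzyme added last; CCD luminescence.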
NIH3T3 tox: cytotoxic compounds in NIH 3T3 cells; actives 4.3% (n = 94,000); NIH 3T3 viability, CellTiter-Glo ATP luminescence, 48-72 h; AID 1345082; Potency, µM (doses to about 96.7 µM), hits mostly inhibitors; note: nearly all actives have a fitted effect of over 55% in size
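First NIH 3T3 cells are plated at 400 cells/well; next compound is pinned in; then plates incubate 48 or 72 hr at 37 °C; finally CellTiter-Glo is added and luminescence read after 10 min.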
HEK cytotox: HEK 293 cell cytotoxicity; HEK 293 viability, ATP luminescence (CellTiter-Glo), 48-72 h; Potency, µM (doses to about 115 µM), usual class: inhibitors; actives 6.6% (n = 94,000); note: nearly all actives have a fitted effect of over 60% in size
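CellTiter-Glo luminescence (cellular ATP) was read after 48 or 72 hr of compound exposure at 37 degree Celsius. Cells were HEK 293 plated at 250 cells/well.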
Npr1 antag conf: hNpr1 antagonism, confirmation assay; shares compounds with NPR1 antag; actives 76% (n = 1,400); Potency, µM (doses to about 57.6 µM), most hits filed as inhibitors; AID 1347044; HEK293 hNpr1 cGMP GloSensor luminescence, ANP-stimulated; calls by dose curve; note: nearly all actives have a fitted effect of over 70% in size
NPR2 antag: hNpr2 antagonism, selectivity versus Npr1; shares compounds with NPR1 antag; HEK293 hNpr2 GloSensor cGMP luminescence, CNP-stimulated; Potency, µM (titrated, usually from 57.6 µM), hits mostly inhibitors; actives 67% (n = 1,400); AID 1347046; calls by dose curve; note: nearly all actives have a fitted effect of over 70% in size
FLuc inh counter: inhibits firefly luciferase, false Npr1 antagonist flag. actives 0.7% (n = 1,400). shares compounds with NPR1 antag. purified FLuc enzyme, luminescence, Km substrate. Potency, µM (titrated, usually from 57.6 µM), usual class: inhibitors; note: series mostly up to about 58 µM
GloSensor ctrl: control cell line activity, Npr1 antagonist counter-screen. shares compounds with NPR1 antag. HEK293 GloSensor cGMP, SNP-stimulated, luminescence. Potency, µM (highest dose often 57.6 µM), most hits filed as inhibitors. actives 69% (n = 1,400). AID 1347051; calls by dose curve; note: nearly all actives have a fitted effect of over 70% in size
Large screens that a line does not name were inactive (follow-up assays come after a bar, where shown). Hits are enriched below; roughly 10% of the tested compounds scored in any of these assays. Unless noted, calls come from the whole dose curve; as a rule, active = well fitted curve in the direction sought with a large enough effect; inconclusive = small, poorly fitted or top-dose-only effect, or another doubt; inactive = no such curve, though single readings can be large; an effect the other way counts as inactive or inconclusive.

Cc1ccc2nc3n(c2c1)[C@@H](CNCc1ccc2c(c1)OCO2)COC3	NPR1 antag 25µM, NIH3T3 tox inconclusive, HEK cytotox inconclusive | Npr1 antag conf 35µM | NPR2 antag 35µM | FLuc inh counter inactive | GloSensor ctrl 31µM
COCc1noc(-c2ccc(N(C)CC3CC(=O)N(C(C)(C)C)C3)nc2)n1 (centres undefined)	NPR1 antag 11µM, NIH3T3 tox inconclusive, HEK cytotox inconclusive | Npr1 antag conf 24µM | NPR2 antag inconclusive | FLuc inh counter inactive | GloSensor ctrl 22µM
COc1ccc(CN2C(=O)[C@@H]3C[C@@H](CN3C3CCCC3)Oc3ccccc32)cc1	NPR1 antag inconclusive, NIH3T3 tox inconclusive, HEK cytotox inconclusive | Npr1 antag conf inactive | NPR2 antag inconclusive | FLuc inh counter inactive | GloSensor ctrl inactive
CC1(CCCCc2ccccc2)COc2ccc(C(=O)N3CC(O)C3)cc2N1 (centres undefined)	NPR1 antag 35µM, NIH3T3 tox inconclusive, HEK cytotox inconclusive | Npr1 antag conf 40µM | NPR2 antag 35µM | FLuc inh counter inactive | GloSensor ctrl 31µM
Cc1cnc(C(=O)NC2C[C@H]3CC[C@@H](C2)N3C(=O)Cc2ccccc2)cn1 (some centres undefined)	none
CC(C)(Oc1nn(Cc2cccc(Cl)c2)c2ccccc12)C(=O)N1CCN(CCO)CC1	NPR1 antag inconclusive, NIH3T3 tox inconclusive, HEK cytotox inconclusive | Npr1 antag conf inconclusive | NPR2 antag inconclusive | FLuc inh counter inactive | GloSensor ctrl inactive
CCN(CC)C(=O)C1CCCN(Cc2ccc3c(c2)CN(Cc2cc(OC)cc(OC)c2)CCO3)C1 (centres undefined)	none
CCc1nc(C)c(C(=O)Nc2nn(C)c3cccc(N4CCOC4=O)c23)o1	none
COc1ccc(C(=O)N2CCC3(CC2)N=C(c2ccc(Cl)cc2)NO3)cc1F	NPR1 antag 10µM, HEK cytotox inconclusive | Npr1 antag conf 19µM | NPR2 antag 19µM | FLuc inh counter inactive | GloSensor ctrl 22µM
COc1cccc(CC(=O)N2CCN(C(=O)c3nnn4c3COC(c3ccc(Cl)cc3)C4)CC2)c1 (centres undefined)	NPR1 antag 11µM | Npr1 antag conf 24µM | NPR2 antag 24µM | FLuc inh counter inactive | GloSensor ctrl 22µM
c1cc2nc(-c3ccsc3)[nH]c2cn1	Luciferase inh inconclusive, NIH3T3 tox inconclusive, HEK cytotox inconclusive
Cc1[nH]nc(C(=O)N[C@@H]2COCC[C@@H]2OCc2ccccc2)c1Cl	none
COCC(=O)N1CCC(Oc2nccnc2N(C)C)C1 (centres undefined)	none
Cc1cc(=O)n(CC(=O)Nc2ccc(F)cc2)c(N(C)Cc2ccccc2)n1	NIH3T3 tox inconclusive, HEK cytotox inconclusive
COc1cccc(N2CCN(c3nc(C(=O)NCc4ccncc4)cs3)CC2)c1	NPR1 antag inconclusive, NIH3T3 tox inconclusive, HEK cytotox 35µM | Npr1 antag conf 27µM | NPR2 antag 22µM | FLuc inh counter inactive | GloSensor ctrl 27µM
COc1ccc(NC(=O)c2ccc3c(c2)NC(C)(COCC2CC2)CO3)cn1 (centres undefined)	Luciferase inh inconclusive, NIH3T3 tox inconclusive, HEK cytotox inconclusive
COc1ccc(N2CCN(C(=O)c3ccc4c(c3)N(C)C3CCCCCN3C4=O)CC2)cc1 (centres undefined)	HEK cytotox inconclusive
CC(C)c1noc(-c2cn(C3CCN(C(=O)c4cccc(Cl)c4)C3)nn2)n1 (centres undefined)	NPR1 antag inconclusive, NIH3T3 tox inconclusive, HEK cytotox inconclusive | Npr1 antag conf 24µM | NPR2 antag 27µM | FLuc inh counter inactive | GloSensor ctrl 22µM
COc1ccccc1CC(=O)N1CCN(C(=O)c2nnn3c2COC(c2ccc(Cl)cc2)C3)CC1 (centres undefined)	NPR1 antag 10µM, NIH3T3 tox inconclusive, HEK cytotox inconclusive | Npr1 antag conf 12µM | NPR2 antag 15µM | FLuc inh counter inactive | GloSensor ctrl 11µM
COc1ccc(C2Oc3c(OC)cc(CCCO)cc3C2COC2OC(CO)C(O)C(O)C2O)cc1OC (centres undefined)	none (no result: NPR1 antag, Luciferase inh, NIH3T3 tox, HEK cytotox)
O=C(Nc1ccccc1)N1CCn2c(nn(-c3ccc(C(F)(F)F)cc3)c2=O)C1	NPR1 antag inconclusive, NIH3T3 tox inconclusive, HEK cytotox 45µM | Npr1 antag conf inconclusive | NPR2 antag inconclusive | FLuc inh counter inactive | GloSensor ctrl inconclusive
Cc1cccc(OCC2(CNCc3cnn(C)c3)C[C@@H](O)[C@@H](O)C2)n1 (some centres undefined)	GPT2 inhibitor inconclusive
CCOC(=O)C1(Cc2ccc(Cl)cc2)CCN(C(=O)c2cc(C)oc2C)CC1	NPR1 antag 13µM, NIH3T3 tox 25µM, HEK cytotox 20µM | Npr1 antag conf 22µM | NPR2 antag 22µM | FLuc inh counter inactive | GloSensor ctrl 19µM
Cc1ccc(C(=O)N2CCC(n3cc(-c4nc(C5CC5)no4)nn3)C2)s1 (centres undefined)	NPR1 antag 15.8µM, HEK cytotox inconclusive | Npr1 antag conf 24.3µM | NPR2 antag 24.3µM | FLuc inh counter inactive | GloSensor ctrl 13.7µM
CN1CCC(NC(=O)C2(C)CN(C)Cc3ccc(Nc4ccccc4)nc32)CC1 (centres undefined)	NIH3T3 tox inconclusive, HEK cytotox inconclusive
CCOc1ccccc1C1NC(=O)N(CC(=O)Nc2ccc(OC)c(Cl)c2)C2=C1C(=O)OC2 (centres undefined)	Luciferase inh inconclusive, NIH3T3 tox inconclusive
CCN1c2cc(C(=O)Nc3ccc(C)c(F)c3)ccc2C(=O)N2CCCC21 (centres undefined)	none
O=C(NCc1cccs1)c1ccc2oc(-c3ccncc3)nc2c1	NIH3T3 tox inconclusive, HEK cytotox inconclusive (no result: NPR1 antag, Luciferase inh)
O[C@@H]1CC(CNCc2cccc(Cl)c2)(COc2ccccc2)C[C@@H]1O (some centres undefined)	NIH3T3 tox inconclusive, HEK cytotox 100µM | Npr1 antag conf inconclusive | NPR2 antag 31µM | FLuc inh counter inactive | GloSensor ctrl inactive
